For 40 compounds, Potency results are on record in PubChem BioAssay (Tox21).

“And” between values parts separate entries of the source, which are not always exact repeats. Equal entries are not always repeated. Results filed as inconclusive are left out. A call without a number means that no potency is given here. The source made the active and inactive calls. Calls follow the shape of the dose curve; as a rule, active = well fitted cell-killing curve with a large enough effect in the repeat runs; inconclusive = weak or mixed curves, or effect the other way; inactive = no such curve, though single readings can be large or run the other way.
Potency is read from the fitted curve at half-maximal effect.

The assay can be described thus: qHTS assay to identify small molecule antagonists of the peroxisome proliferator-activated receptor gamma (PPARg) signaling pathway - cell viability counter screen (AID 743194). Also: nearly all actives have a fitted effect of over 55% in size. The note with it: PPARg-bla HEK293H viability, CellTiter-Glo luminescence, 17 h; Potency: co-treated with 50 nM rosiglitazone; series mostly up to 62.6 µM. An excerpt: U.S. Tox21 Program National Center for Advancing Translational Sciences [NCATS] NIH Chemical Genomics Center [NCGC] U.S. Environmental Protection Agency [EPA] National Institutes of Environmental Health Sciences [NIEHS] National Toxicology Program [NTP] U.S. Food and Drug Administration [FDA] Tox21 Assay Overview: The peroxisome proliferator-activated receptors (PPARs) are lipid-activated transcription factors of the nuclear receptor superfamily with three distinct subtypes namely PPAR alpha, PPAR delta (also called PPAR beta) and PPAR gamma (PPARg). All these subtypes heterodimerize with Retinoid X receptor (RXR) and these heterodimers regulate transcription of various genes. PPAR-gamma receptor (glitazone receptor) is involved in the regulation of glucose and lipid metabolism. To identify the compounds that activate PPAR-gamma signaling, GeneBLAzer PPAR gamma UAS-bla HEK293H cell line (Invitrogen, Carlsbad, CA, USA) containing a beta-lactamase reporter gene under the control of an Upstream Activator Sequence (UAS) was used to screen the Tox21 compound library. The cytotoxicity of the Tox21 compound library against the PPARg-bla cell line was tested in parallel by measuring the cell viability using CellTiter-Glo assay in the same wells.
Tox21 Assay Protocol Summary: PPARg-bla cells were dispensed at 3000 cells/5uL/well in 1536-well black wall/clear bottom plates using a Multidrop Combi (Thermo Fisher Scientific, Waltham, MA) dispenser. After the assay plates were incubated at 37 C and 5% CO2 for 5 h, 23 nL of compounds dissolved in DMSO, positive controls or DMSO only was transferred to the assay plate by a Pintool station (Kalypsys, San Diego, CA), followed by addition of 1ul Rosiglitazone (50 nM, final concentration in the wells). The assay plates were incubated at 37 C for 17 h, and then 1 uL of LiveBLAzerTM B/G FRET substrate was added using a Bioraptr Flying Reagent Dispenser (FRD) workstation (Beckman Coulter, Indianapolis, IN, USA). The assay plates were incubated at room temperature for 1 h and fluorescence intensity was measured by an Envision plate reader (PerkinElmer, Shelton, CT). For cell viability readout that measures cytotoxicity, 4 ul/well of CellTiter-Glo reagent was added into the assay plates using a Flying Reagent Dispenser. After 30 min incubation at room temperature, the luminescence intensity in the plates was measured using a ViewLux plate reader (PerkinElmer).
`Nc1nc(N)nc(N)n1`: the Potency entry is “inactive”.

In the case of `ClC=C(Cl)Cl`, the Potency entry is “inactive”.

Take `CS/C(C)=N/OC(=O)N(C)SN(C)C(=O)O/N=C(\C)SC`: the Potency entry was “inactive”. For `NCCCNCCCN`, the Potency result was “inactive”.

For `O=C(NC(=O)c1c(F)cccc1F)Nc1ccc(OC(F)(F)C(F)OC(F)(F)F)c(Cl)c1` (stereo not given), the Potency result was “inactive”. As to `Nc1ccc(N=Nc2ccc(-c3ccc(N=Nc4c(S(=O)(=O)O)cc5cc(S(=O)(=O)O)c(N=Nc6ccccc6)c(O)c5c4N)cc3)cc2)c(N)c1`, the Potency result was “inactive”.

On to `O=C(NCc1cccnc1)Nc1ccc([N+](=O)[O-])cc1`, for which the Potency result was “inactive”. The entry for `CC[C@H]1C[C@H]2[C@@H]3CCC4=CC(=O)CC[C@@H]4[C@H]3CC[C@]2(C)[C@H]1O` is “inactive”. For `BrCCCCBr`, the Potency result is “inactive”. Take `CO/N=C(/C(=O)OC)c1ccccc1COc1ccccc1C`: the Potency result was “inactive”. To `C=CC(C)=O` belongs “inactive”; to `C=CCCl`, “inactive”.

Regarding `CCCC(=O)Cl`, the Potency entry is “inactive”. The entry for `CC(=O)C(C)(C)C` is “inactive”.

`CC(Cl)C(C)Cl` (stereo not given): the Potency entry is “inactive”. To `CC1(C)[C@H](C=C(Cl)Cl)[C@@H]1C(=O)O[C@@H](C#N)c1cccc(Oc2ccccc2)c1` belongs “inactive”; to `CCCCNP(N)(N)=S`, “inactive”; to `CC(=O)c1cc2c(cc1C)C(C)(C)C(C)CC2(C)C` (stereo not given), “inactive”.

With `CN(C)c1ccc(N(C)C)cc1`, the Potency result is “inactive”.

Take `NC(=O)CI`: the Potency entry is “inactive”. The entry for `CCOc1ccc(C(C)(C)COCc2cccc(Oc3ccccc3)c2)cc1` is “inactive”; for `C[N+](C)(C)CCCl` it is “inactive”.

Take `O=C(O)CC(Cl)C(=O)O` (stereo not given): the Potency result was “inactive”. To `CCCCCCCCOC(=O)c1ccc(C(=O)OCCCCCCCC)c(C(=O)OCCCCCCCC)c1` belongs “inactive”; to `O=C(CBr)OCc1ccccc1`, “inactive”. With `O=C(O)C(F)(F)C(F)(F)C(F)(F)C(F)(F)C(F)(F)C(F)(F)C(F)(F)C(F)(F)C(F)(F)F`, the Potency entry was “inactive”.

As for `CCC(Cl)CCl` (stereo not given), the Potency entry is “inactive”. The entry for `O=C(O)c1ccccc1C(=O)Nc1cccc2ccccc12` is “inactive”; for `Clc1ccc(C(OCCN2CCCCC2)c2ccccc2)cc1` (stereo not given) it is “inactive”; for `c1ccc(C2CC2)c(OCC2=NCCN2)c1` it is “inactive”. For the compound `CC(C)(CCl)C(=O)Cl`, the Potency result is “inactive”. To `O=C1NCN(c2ccccc2)C12CCN(CCCOc1ccc(F)cc1)CC2` belongs “inactive”; to `O=C(CBr)c1ccccc1`, “inactive”; to `N#CCc1ccccc1`, “inactive”.

Turning to `CC(C)(OO)c1ccccc1`, the Potency result was “inactive”. The entry for `N#Cc1ccc(Cl)cc1` is “inactive”; for `COC(=O)C(C)N(C(=O)Cc1ccccc1)c1c(C)cccc1C` (stereo not given) it is “inactive”; for `CC/C(=N\OC/C=C/Cl)C1=C(O)CC(C2CCOCC2)CC1=O` (stereo not given) it is “inactive”.

Regarding `C(=NC1CCCCC1)=NC1CCCCC1`, the Potency is 4.93 µM (active) and 3.47 µM (active). With `C=CC(=O)OCC(C)O` (stereo not given), the Potency result was “inactive”.
